{
  "source": "PubChem BioAssay (EPA / NIEHS)",
  "key": {"[1]": {"tested_on": "Thyroperoxidase (TPO), gene 445522", "test": "CCTE_Simmons_GUA_TPO: CCTE's Guaiacol Assay for Thyroperoxidase (TPO) Inhibition, Simmons Lab (AID 2283750; active = hit-call score of the fitted dose curve at least 0.9, where 1 is the maximum)", "in_short": "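Porcine thyroid microsomes (25 ug) in 200mM potassium phosphate, preincubated 30 s at 37C with compound (8 concentrations, 5 nM–87.5 uM) and 35mM guaiacol; 1mM H2O2 starts reaction. Absorbance change at 450nm over first 80 s; loss of signal versus DMSO, three replicates.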"}, "[2]": {"test": "CCTE_Padilla_ZF_144hpf_TERATOSCORE: (Legacy) CCTE's 144 Hour Post-fertilization zebrafish Assay Teratoscore, Padilla Lab (AID 2283679);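 as to AC50: zebrafish embryos with chorions exposed by immersion from 6-8 hpf to 5 dpf with daily renewal; higher score means more developmental defects relative to DMSO baseline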", "in_short": "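Larvae scored by eye at 144 hpf for death, hatching and malformations after a day in clean Hanks'. Before that, daily-renewed exposure at 80 uM (0.4% DMSO, 26C) from roughly 6-8 hpf through 5 dpf, 4 embryos per chemical.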"}, "[3]": {"test": "Tanguay_ZF_120hpf_TR_legacy: (Legacy) Oregon State University Tanguay Lab 120 Hour Post-fertilization zebrafish Assay for Touch Response (AID 2283667; active = hit-call score of the fitted dose curve at least 0.9, where 1 is the maximum)", "in_short": "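Binary touch-response endpoint in larvae at 120 hpf after static waterborne exposure from embryo stage (28°C, 0.64% DMSO vehicle, 5 uM trimethyltin chloride as positive control); embryos dead at 24 or 120 hpf excluded; fitted as gain versus DMSO.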"}, "[4]": {"test": "CEETOX_H295R_MTT_cell_viability: Viability Assessment in the CeeTox HT-H295R MTT Assay (AID 2283718)", "in_short": "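MTT reduction (0.5 mg/ml, 4 h at 37 C; absorbance at 570 and 650 nm) gave viability as background-corrected percent change versus controls. H295R cells had 48 h forskolin (10 uM) prestimulation, then 48 h chemical exposure at 0.1% DMSO.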"}, "[5]": {"test": "Tanguay_ZF_120hpf_ActivityScore_legacy: (Legacy) Oregon State University Tanguay Lab 120 Hour Post-fertilization zebrafish Assay Score for Activity (AID 2283742; active = hit-call score of the fitted dose curve at least 0.9, where 1 is the maximum;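 as to AC50: dechorionated Tropical 5D wild-type zebrafish embryos held singly per well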)", "in_short": "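Binary scoring of mortality and morphology by brightfield at 24 and 120 hpf, summarised into one activity score from 18 components relative to DMSO. Wild-type Tropical 5D zebrafish, chorion removed at 4 hpf, static exposure 6–120 hpf, 28 °C.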"}, "[6]": {"test": "STM_H9_OrnithineISnorm_perc: Stemina devTOX quickPredict H9 human embryonic stem cell (hESC)-based Assay for Ornithine (ORN) Metabolite Biomarker, Normalized (AID 2283712);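 also: ornithine released into spent medium during last day measured by mass spectrometry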", "in_short": "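UPLC-HRMS readout: endogenous ornithine EIC area / 13C-ORN internal standard, then % of 0.1% DMSO median. H9 hESCs (pluripotent), 72h exposure, re-dosed with fresh media q24h; last 24-h spent media, deproteinized in 40% acetonitrile.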"}, "[7]": {"test": "STM_H9_CystineISnorm_perc: Stemina devTOX quickPredict H9 human embryonic stem cell (hESC)-based Assay for Cystine (CYSS) Metabolite Biomarker, Normalized (AID 2283713)", "in_short": "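UPLC-HRMS read-out: endogenous cystine peak area in spent medium, normalized to isotope-labeled internal standard and to median of 0.1% DMSO controls. Pluripotent H9 cells, 72h exposure, daily medium/compound replenishment; medium from last 24h sampled.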"}},
  "note": "Results filed as inconclusive are left out. Activity calls are given as the source filed them. The calls were made as follows, unless noted: active = hit-call score of the fitted dose curve at least 0.9, where 1 is the maximum; inactive = score below 0.9.",
  "data": [
    {"compound": "Cc1c2ccccc2c(C)c2c1ccc1ccccc12", "values": [
      {"measurement": "AC50", "setting": "[1]", "value": "146 µM (active)"}
    ]},
    {"compound": "Oc1ccc2ccccc2c1", "values": [
      {"measurement": "AC50", "setting": "[1]", "value": "72.8 µM (active)"}
    ]},
    {"compound": "CC1=CC(=O)/C(=C(/C)O)C(=O)O1", "values": [
      {"measurement": "outcome", "setting": "[2]", "value": "inactive"}
    ]},
    {"compound": "O=C(O)c1ccccc1C(=O)OCc1ccccc1", "values": [
      {"measurement": "outcome", "setting": "[3]", "value": "inactive"},
      {"measurement": "outcome", "setting": "[4]", "value": "inactive"},
      {"measurement": "outcome", "setting": "[5]", "value": "inactive"}
    ]},
    {"compound": "Clc1cc(Cl)c2c(c1)N=C1CCCCCN1C2", "values": [
      {"measurement": "AC50", "setting": "[3]", "value": "15.7 µM (active)"},
      {"measurement": "AC50", "setting": "[2]", "value": "12.2 µM (active)"},
      {"measurement": "outcome", "setting": "[6]", "value": "inactive"},
      {"measurement": "outcome", "setting": "[7]", "value": "inactive"},
      {"measurement": "outcome", "setting": "[4]", "value": "inactive"}
    ]},
    {"compound": "Cc1oc2c(NC(=O)c3c(Cl)cccc3Cl)cccc2c1C(C)(C)O", "values": [
      {"measurement": "outcome", "setting": "[3]", "value": "inactive"},
      {"measurement": "AC50", "setting": "[2]", "value": "8.93 µM (active)"},
      {"measurement": "outcome", "setting": "[4]", "value": "inactive"},
      {"measurement": "AC50", "setting": "[5]", "value": "45.5 µM (active)"}
    ]},
    {"compound": "Cc1ccc2oc(CN(Cc3ccccc3)C(=O)Nc3c(F)cc(F)cc3F)c(-c3ccc(Cl)cc3)c2c1", "values": [
      {"measurement": "outcome", "setting": "[3]", "value": "inactive"},
      {"measurement": "outcome", "setting": "[2]", "value": "inactive"},
      {"measurement": "outcome", "setting": "[4]", "value": "inactive"},
      {"measurement": "outcome", "setting": "[5]", "value": "inactive"}
    ]},
    {"compound": "O=C(O)Cn1c(=O)n(Cc2ccc(Br)cc2F)c(=O)c2ccc(Cl)cc21", "values": [
      {"measurement": "outcome", "setting": "[3]", "value": "inactive"},
      {"measurement": "outcome", "setting": "[4]", "value": "inactive"},
      {"measurement": "outcome", "setting": "[5]", "value": "inactive"}
    ]},
    {"compound": "CCCCOC(=O)CC(CC(=O)OCCCC)(OC(C)=O)C(=O)OCCCC", "values": [
      {"measurement": "outcome", "setting": "[3]", "value": "inactive"},
      {"measurement": "AC50", "setting": "[2]", "value": "4.96 µM (active)"},
      {"measurement": "outcome", "setting": "[5]", "value": "inactive"}
    ]},
    {"compound": "C[C@]12CC[C@@H]3c4ccc(O)cc4CC[C@H]3[C@@H]1CCC2=O", "values": [
      {"measurement": "outcome", "setting": "[3]", "value": "inactive"},
      {"measurement": "outcome", "setting": "[2]", "value": "inactive"},
      {"measurement": "outcome", "setting": "[4]", "value": "inactive"},
      {"measurement": "outcome", "setting": "[5]", "value": "inactive"}
    ]},
    {"compound": "NC(=O)c1nc(-c2cccc(-c3cc(F)ccc3OCC(F)(F)C(F)(F)F)c2)n[nH]1", "values": [
      {"measurement": "AC50", "setting": "[3]", "value": "26.6 µM (active)"},
      {"measurement": "AC50", "setting": "[2]", "value": "1.08 µM (active)"},
      {"measurement": "outcome", "setting": "[6]", "value": "inactive"},
      {"measurement": "AC50", "setting": "[7]", "value": "3.59 µM (active)"},
      {"measurement": "outcome", "setting": "[4]", "value": "inactive"}
    ]},
    {"compound": "CCCCCCCCCCCC[N+](C)(C)C", "values": [
      {"measurement": "outcome", "setting": "[3]", "value": "inactive"},
      {"measurement": "AC50", "setting": "[6]", "value": "7.79 µM (active)"},
      {"measurement": "AC50", "setting": "[7]", "value": "1.6 µM (active)"},
      {"measurement": "outcome", "setting": "[4]", "value": "inactive"},
      {"measurement": "outcome", "setting": "[5]", "value": "inactive"}
    ]},
    {"compound": "CCCCCCCC[Si](OCC)(OCC)OCC", "values": [
      {"measurement": "outcome", "setting": "[3]", "value": "inactive"},
      {"measurement": "outcome", "setting": "[2]", "value": "inactive"},
      {"measurement": "outcome", "setting": "[4]", "value": "inactive"},
      {"measurement": "outcome", "setting": "[5]", "value": "inactive"}
    ]},
    {"compound": "Cc1ccc(C(C)C)cc1", "values": [
      {"measurement": "outcome", "setting": "[3]", "value": "inactive"},
      {"measurement": "outcome", "setting": "[5]", "value": "inactive"}
    ]},
    {"compound": "CN(C)C(=O)C1(N2CCCCC2)CCN(CC[C@@]2(c3ccc(Cl)c(Cl)c3)CN(C(=O)c3ccccc3)CCO2)CC1", "values": [
      {"measurement": "AC50", "setting": "[2]", "value": "15 µM (active)"},
      {"measurement": "AC50", "setting": "[6]", "value": "8.19 µM (active)"},
      {"measurement": "outcome", "setting": "[7]", "value": "inactive"}
    ]},
    {"compound": "CN1C(=O)N(c2ccccc2Br)Cc2cnc(Nc3ccc4c(c3)OCC(CO)O4)nc21", "note": "(centres undefined)", "values": [
      {"measurement": "AC50", "setting": "[2]", "value": "4.31 µM (active)"},
      {"measurement": "AC50", "setting": "[6]", "value": "1.42 µM (active)"},
      {"measurement": "AC50", "setting": "[7]", "value": "1.06 µM (active)"},
      {"measurement": "outcome", "setting": "[4]", "value": "inactive"},
      {"measurement": "AC50", "setting": "[5]", "value": "6.73 µM (active)"}
    ]},
    {"compound": "COc1ccc2cc(S(=O)(=O)N[C@H](CC(=O)N[C@H](Cc3ccc(CN4[C@H](C)CCC[C@@H]4C)cc3)C(=O)N(C)C(C)C)c3ccc4c(c3)OCO4)ccc2c1", "values": [
      {"measurement": "outcome", "setting": "[3]", "value": "inactive"},
      {"measurement": "AC50", "setting": "[2]", "value": "52.9 µM (active)"},
      {"measurement": "AC50", "setting": "[6]", "value": "18.4 µM (active)"},
      {"measurement": "AC50", "setting": "[7]", "value": "22.6 µM (active)"}
    ]},
    {"compound": "Cc1cccc2ccccc12", "values": [
      {"measurement": "outcome", "setting": "[3]", "value": "inactive"},
      {"measurement": "outcome", "setting": "[5]", "value": "inactive"}
    ]}
  ]
}
